Measurements taken from ChEMBL document CHEMBL1157539, “Thousands of chemical starting points for antimalarial lead identification” (Nature, 2010).
The full ranking holds about 13,000 compounds; the median of “IFI” is about 4, and the highest 2% start at about 17. The full list was thinned out, with the highest values kept by preference.

experiment: GSK_TCMDC: Inhibition Frequency Index (IFI). The number of non-kinase HTS assays where a compound showed > 50 % inhibition, expressed as a percentage of the number of such assays in which the compound was tested; assay type: functional

Compared with `O=C(c1cccc(Br)c1)N1CCN(c2ccc([N+](=O)[O-])c(NC3CC3)c2)CC1`, `CCOc1ccc2nc3cc([N+](=O)[O-])ccc3c(N)c2c1` is higher in IFI: 4.2% for the first, 6.34% for the second.

First: COc1ccc2ncc(F)c(CCN3CC[C@@H](CNCc4nc5c(cc4C)SCC(=O)N5)C3)c2n1
Second: CCNc1cc(C)nc(Nc2ccc(NC(=O)c3c(F)cccc3Cl)cc2)n1
The IFI of the first is lower: 5.83% for the first, 18.2% for the second.

First: CCOc1ccc2nc3cc(NC(=O)c4ccco4)ccc3c(N)c2c1
Second: CCOc1ccc2nc3cc(N)ccc3c(N)c2c1
The IFI of the first is higher: 20.5% for the first, 2.08% for the second.

Compared with `CC(C)(CNCc1cccc(Oc2cccc(C(F)(F)F)c2)c1)c1nc(-c2ccnc(N)n2)c(-c2ccc(Cl)c(O)c2)[nH]1`, `c1ccc(CCNc2ccnc(Nc3ccc4[nH]nnc4c3)n2)cc1` is lower in IFI: 4.35% for the first, 3.23% for the second.

Going from `CCNc1cc(C)nc(Nc2ccc(NC(=O)c3ccccc3Cl)cc2)n1` to `CCNc1cc(C)nc(Nc2ccc(NS(=O)(=O)c3ccccc3)cc2)n1`, the IFI rises from 11.3% to 20.4%.

Compared with `CCNc1cc(C)nc(Nc2ccccc2)n1`, `Cc1cc(N(C)C)nc(Nc2ccc(NS(=O)(=O)c3ccccc3)cc2)n1` is higher in IFI: 2.94% for the first, 9.62% for the second.

Compared with `Cc1cc(N(C)C)nc(Nc2ccc(NC(=O)c3c(F)cccc3Cl)cc2)n1`, `Cc1cc(Nc2ccc(O)cc2)nc2cc(O)ccc12` is higher in IFI: 1.89% for the first, 3.85% for the second.

Compared with `CCCCN(CCCC)/C(=N/C(=N)NCc1ccc(Cl)c(Cl)c1)NCCCCCCN/C(=N\C(=N)NCc1ccc(Cl)c(Cl)c1)N(CCCC)CCCC`, `CN(C)/C(=N/C(=N)NCc1ccc(Cl)c(Cl)c1)NCCCCCCN/C(=N\C(=N)NCc1ccc(Cl)c(Cl)c1)N(C)C` is lower in IFI: 22.9% for the first, 11.8% for the second.

First: N=C(/N=C(/NCCCCCCN/C(=N\C(=N)Nc1ccc(Cl)cc1)N1CCCCC1)N1CCCCC1)Nc1ccc(Cl)cc1
Second: N=C(/N=C(/NCCCCCCN/C(=N\C(=N)Nc1ccc(Cl)cc1)N1CCOCC1)N1CCOCC1)Nc1ccc(Cl)cc1
The IFI of the first is higher: 10.9% for the first, 6.72% for the second.

Compared with `CCN(CC)/C(=N/C(=N)NCc1cccc(Cl)c1)NCCCCCCN/C(=N\C(=N)NCc1cccc(Cl)c1)N(CC)CC`, `N=C(/N=C(/NCCCCCCN/C(=N/C(=N)NCc1ccc(Cl)c(Cl)c1)N1CCCCC1)N1CCCCC1)NCc1ccc(Cl)c(Cl)c1` is higher in IFI: 13.8% for the first, 18.8% for the second.

Compared with `Cc1cccc2nc(-c3cccc(-c4ccc(NC(=O)C5CCCO5)cc4)c3)[nH]c12` (stereo unspecified), `Cc1ccc(C(=O)Nc2ccc(F)cc2)cc1-c1nc(NC2CC(C)(C)NC(C)(C)C2)nc2c1ccc(=O)n2-c1c(F)cccc1F` is higher in IFI: 5.31% for the first, 10.9% for the second.

First: CC(C)c1ccc(OCCCON2C(=N)N=C(N)NC2(C)C)cc1
Second: COc1ccc2[nH]ccc(=NN=Cc3ccc(F)cc3)c2c1
The IFI of the first is higher: 6.34% for the first, 2.22% for the second.

Compared with `CCOC(=O)c1c(-c2ccccc2)nc2c(sc3ccccc32)c1O`, `CCN(CC)CCN(Cc1ccc(-c2ccc(C(F)(F)F)cc2)cc1)C(=O)Cn1c(SCc2ccc(F)cc2)cc(=O)c2ccccc21` is higher in IFI: 1.48% for the first, 7.64% for the second.
